“And” between values parts separate entries of the source, which are not always exact repeats. Equal entries are not always repeated. Compounds without any hit were thinned out: in the full panel of roughly 83,000, 20% have a hit.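 How to read the values: 0–100, growth inhibition (40 = 60% inhibited); 0, no net growth; -100 to 0, cell death (-40 = 40% of starting cells died; -100 = all dead).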 The source made the active and inactive calls. Rule for the calls: active = growth percent below 10; inactive = the rest.
Tests used:
Experiment in all cases: NCI-60 one-dose screen, 48 h (100 = growth as untreated, 0 = no growth, -100 = all killed)
Settings in all cases: 10 µM unless noted
[1] = system: NCI-H23 lung
[2] = system: NCI-H226 lung
[3] = system: NCI-H322M lung
[4] = system: HOP-62 NSCLC
[5] = system: NCI-H460 lung
[6] = system: HOP-92 NSCLC
[7] = system: NCI-H522 lung
[8] = system: A549/ATCC NSCLC
[9] = system: 786-0 renal
[10] = system: COLO 205 colon
[11] = system: DU-145 prostate
[12] = system: K-562 leukemia
[13] = system: MALME-3M melanoma
[14] = system: MDA-MB-231 breast
[15] = system: RXF 393 renal
[16] = system: SF-268 CNS
[17] = system: SF-295 CNS
[18] = system: SF-539 CNS
[19] = system: UACC-257 melanoma
[20] = system: M14 melanoma

| SMILES | growth [1] | growth [2] | growth [3] | growth [4] | growth [5] | growth [6] | growth [7] | growth [8] | growth [9] | growth [10] | growth [11] | growth [12] | growth [13] | growth [14] | growth [15] | growth [16] | growth [17] | growth [18] | growth [19] | growth [20] |
| --- | --- | --- | --- | --- | --- | --- | --- | --- | --- | --- | --- | --- | --- | --- | --- | --- | --- | --- | --- | --- |
| CC1=C[C@H]2c3c(c(O)c(O)c4oc5cc(O)cc(O)c5c(=O)c34)[C@H](c3cc(O)c(O)c4oc5cc(O)cc(O)c5c(=O)c34)[C@H]2C(C)(C)C1 | -5.6% (active) and -52.4% (active) | 2.7% (active) and -31.2% (active) | 12.1% (inactive) and -11.1% (active) | -16.2% (active) | -41.5% (active) and -57.7% (active) | -8.6% (active) and -43.8% (active) | -50.7% (active) and -52.7% (active) | -10% (active) and -37.5% (active) | -18.9% (active) and -42.3% (active) | -44.6% (active) | 22.6% (inactive) and -4.25% (active) | 2.32% (active) | 10.8% (inactive) and -30.5% (active) | -7.38% (active) and -58.3% (active) | -4.11% (active) | 10.3% (inactive) and -12.3% (active) | -47.5% (active) and -27.1% (active) | -33.5% (active) and -26.5% (active) | 21% (inactive) and 0.565% (active) | -9.96% (active) and -19.6% (active) |
| Cn1c(=O)c2[nH]c(CCCCCCCCc3nc4ccccc4[nH]3)nc2n(C)c1=O | 47.4% (inactive) and 55.2% (inactive) | 58.1% (inactive) and 66.3% (inactive) | 87.3% (inactive) and 99.6% (inactive) | 57% (inactive) and 49.2% (inactive) | 68.4% (inactive) and 73.6% (inactive) | 60.4% (inactive) | 72.8% (inactive) | 67.4% (inactive) and 70.1% (inactive) | 73.1% (inactive) and 75.1% (inactive) | 88% (inactive) and 99.6% (inactive) | 91.2% (inactive) and 82.7% (inactive) | 30.9% (inactive) | 71.9% (inactive) | 77% (inactive) and 60.9% (inactive) | 87.9% (inactive) and 101% (inactive) | 83.5% (inactive) and 98.3% (inactive) | 34.8% (inactive) and 35.9% (inactive) | 78.2% (inactive) and 74.8% (inactive) | 39.7% (inactive) and 72% (inactive) | 80.7% (inactive) and 80.8% (inactive) |
| CCOC(=O)C(C(=O)OCC)C(c1ccccc1)N1CCN(c2ccccc2)CC1 (stereo not given) | 107% (inactive) and 114% (inactive) | 112% (inactive) and 96.9% (inactive) | 93.3% (inactive) and 107% (inactive) | 116% (inactive) and 105% (inactive) | 116% (inactive) and 109% (inactive) | 98.1% (inactive) and 86.6% (inactive) | 89.7% (inactive) and 88% (inactive) | 99.3% (inactive) and 83.2% (inactive) | 104% (inactive) and 102% (inactive) | 114% (inactive) and 124% (inactive) | 127% (inactive) and 109% (inactive) | 120% (inactive) and 93.5% (inactive) | 92.2% (inactive) | 109% (inactive) and 125% (inactive) | 102% (inactive) and 97.6% (inactive) | 110% (inactive) and 100% (inactive) | 108% (inactive) and 105% (inactive) | 111% (inactive) and 118% (inactive) | 98.6% (inactive) and 100% (inactive) | 102% (inactive) and 103% (inactive) |
| CCOc1ccc2nc3cc(N)ccc3c(N)c2c1 | 46.3% (inactive) and 40.5% (inactive) | 20.2% (inactive) and 44.6% (inactive) | 36.7% (inactive) and 28.8% (inactive) | 23% (inactive) and 26.8% (inactive) | 29.3% (inactive) and 61.9% (inactive) | 58.3% (inactive) | 0.893% (active) and 10.4% (inactive) | 77.6% (inactive) and 77.2% (inactive) | 24.2% (inactive) and 13.8% (inactive) | 71.1% (inactive) and 75.9% (inactive) | 64.2% (inactive) and 67.6% (inactive) | 113% (inactive) and 57.9% (inactive) | -18.6% (active) and -14.8% (active) | 86.5% (inactive) | 55.5% (inactive) and 43.2% (inactive) | -39.5% (active) and -36.7% (active) | 30.4% (inactive) and 16.5% (inactive) | 34.9% (inactive) and 31.7% (inactive) | 62.3% (inactive) and 67.3% (inactive) | 90.3% (inactive) and 75.8% (inactive) |
| O=[N+]([O-])c1ccccc1N(S(=O)(=O)c1ccccc1)S(=O)(=O)c1ccccc1 | 106% (inactive) and 95.9% (inactive) | 113% (inactive) and 91.2% (inactive) | 90% (inactive) and 95% (inactive) | 118% (inactive) and 119% (inactive) | 108% (inactive) and 114% (inactive) | 92.8% (inactive) and 101% (inactive) | 94.7% (inactive) and 87.3% (inactive) | 91.3% (inactive) and 80.2% (inactive) | 109% (inactive) | 129% (inactive) and 117% (inactive) | 118% (inactive) and 99.7% (inactive) | 93% (inactive) and 113% (inactive) | 120% (inactive) and 109% (inactive) | 112% (inactive) and 96.5% (inactive) | 119% (inactive) and 108% (inactive) | 96.3% (inactive) and 95.2% (inactive) | 108% (inactive) and 77.6% (inactive) | 117% (inactive) and 104% (inactive) | 85.7% (inactive) and 92.4% (inactive) | 128% (inactive) and 98.6% (inactive) |
| CN(C)c1ccc(C(=C2C=CC(=[N+](C)C)C=C2)c2ccccc2Cl)cc1 | -52.2% (active) and -82.2% (active) | -41.3% (active) and -56.5% (active) | -7.26% (active) and 10.3% (inactive) | -43.7% (active) and -94.3% (active) | -60.8% (active) and -49.7% (active) | -78.2% (active) and -72% (active) | -57.4% (active) and -56.5% (active) | -55.9% (active) and -34.5% (active) | -88.2% (active) and -100% (active) | -89.1% (active) and -90% (active) | -97% (active) | 7.59% (active) | -56.3% (active) and -46.1% (active) | -36.9% (active) and -66.9% (active) | -84.3% (active) | -84.1% (active) | -30.4% (active) and -25.8% (active) | -58.9% (active) and -92.1% (active) | -77.7% (active) | -62.8% (active) and -95.3% (active) |
| CCN(CC)CCCC(C)Nc1cnc(C(=O)Nc2cc(F)cc3cccnc23)cn1 (stereo not given) | 81.4% (inactive) and -25.1% (active) | 85.1% (inactive) and 49.5% (inactive) | 63.8% (inactive) and 0.121% (active) | 64.1% (inactive) and -14.1% (active) | 69.5% (inactive) and -75.9% (active) | 37.5% (inactive) and -76.6% (active) | 52.7% (inactive) and -59.4% (active) | 58% (inactive) and 18.9% (inactive) | 68.4% (inactive) and -55.1% (active) | 3.11% (active) and -50.9% (active) | 63.3% (inactive) and -82.2% (active) | 3.95% (active) and 4.95% (active) | -8.34% (active) and -76.1% (active) | 59.4% (inactive) and -55% (active) | 33.8% (inactive) and -84.4% (active) | 51.9% (inactive) and -92.1% (active) | 71.2% (inactive) and 3.03% (active) | 83.1% (inactive) and 8.22% (active) | 76.8% (inactive) and -12.4% (active) | 21.9% (inactive) and -5.6% (active) |

Reference: PubChem BioAssay (NCI)
